# From PubChem BioAssay (NCATS)
# Where “and” joins values, the source holds several entries; their conditions need not be identical. Identical values can stand only once. Records with an inconclusive call do not appear. Entries that show only a call come without a potency. Calls of active or inactive are those of the source. Unless noted, calls follow the shape of the dose curve; as a rule, active = well fitted curve in the direction sought with a large enough effect; inconclusive = small, poorly fitted or top-dose-only effect, or another doubt; inactive = no such curve, though single readings can be large; an effect the other way counts as inactive or inconclusive.
# How the values were obtained:
# [1] = P-glycoprotein substrates identified in KB-8-5-11 adenocarcinoma cell line, qHTS therapeutic library screen (AID 1346987); also: nearly all actives have a fitted effect of over 65% in size; also: potency is read from the fitted curve at half-maximal effect
# How it was run: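 Steps: plate 500 KB-8-5-11 cells/well in DMEM + 10% FCS (colchicine removed); pin compounds in dose-response; incubate 72 h, 37 degree C, 5% CO2; add CellTiter-Glo, 5 min; read luminescence.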
# [2] = Primary qHTS for inhibitors of nuclear receptor binding SET domain protein 2 (NSD2) in an isogenic RCH-ACV NSD2 p.E1099K mutant (9B) (AID 1645876); also: nearly all actives have a fitted effect of over 70% in size; also: potency is read from the fitted curve at half-maximal effect
# [3] = Primary qHTS for inhibitors of nuclear receptor binding SET domain protein 2 (NSD2) in an RCH-ACV wild type WT cells (2C) (AID 1645877); also: nearly all actives have a fitted effect of over 70% in size; also: potency is read from the fitted curve at half-maximal effect
# [4] = target: Glutathione peroxidase 1 (Homo sapiens) (UniProt P07203); assay: Primary qHTS Assay for Inhibitors of Recombinant Selenoprotein Glutathione Peroxidase 1 (GPX1) (AID 1845191); also: nearly all actives have a fitted effect of over 65% in size; also: potency is read from the fitted curve at half-maximal effect
# Glutathione peroxidase 1 (Homo sapiens), sequence (P07203 whole entry, looked up): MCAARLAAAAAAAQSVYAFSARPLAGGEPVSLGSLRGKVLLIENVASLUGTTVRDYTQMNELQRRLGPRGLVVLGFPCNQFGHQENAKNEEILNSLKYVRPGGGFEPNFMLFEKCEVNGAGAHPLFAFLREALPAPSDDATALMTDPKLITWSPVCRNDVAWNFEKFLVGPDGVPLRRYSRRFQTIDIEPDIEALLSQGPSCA
# How it was run: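 GR-coupled assay: compounds preincubated 30 min at room temperature with GPX1, then reaction started with CHP; final 10 nM GPX1, 1 mM GSH, 0.5 mM CHP, 0.5 mM NADPH, 100 nM GR, 0.01% BSA, pH 7.5 Tris buffer. NADPH fluorescence (340/450 nm) read at 0 and 15 min.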
# [5] = target: Phospholipid hydroperoxide glutathione peroxidase GPX4 (Homo sapiens) (UniProt P36969); assay: Primary qHTS Assay for Inhibitors of Recombinant Selenoprotein Glutathione Peroxidase 4 (GPX4) (AID 1845192); details: outcome: dose series up to 50 µM unless noted; also: nearly all actives have a fitted effect of over 65% in size
# Phospholipid hydroperoxide glutathione peroxidase GPX4 (Homo sapiens), sequence (P36969 whole entry, looked up): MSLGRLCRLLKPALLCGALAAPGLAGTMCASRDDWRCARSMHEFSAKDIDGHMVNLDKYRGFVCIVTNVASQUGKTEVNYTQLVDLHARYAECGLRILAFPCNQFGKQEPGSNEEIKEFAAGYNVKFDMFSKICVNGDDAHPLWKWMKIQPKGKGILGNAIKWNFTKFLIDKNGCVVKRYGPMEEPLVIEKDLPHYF
# How it was run: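 GR-coupled assay: recombinant GPX4 preincubated 30 min with compound at room temperature; final 200 nM GPX4, 1 mM GSH, 0.5 mM cumene hydroperoxide, 0.5 mM NADPH, 100 nM GR, 0.01% BSA, pH 7.5 Tris. NADPH fluorescence (340/450 nm) read at 0 and 15 min.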
# [6] = qHTS drug screen for cell cycle checkpoint inhibitors in PARPi-resistant BRCA-mutant ovarian cancer cell lines. (AID 1963452; calls by dose curve; also: potency is read from the fitted curve at half-maximal effect); details: PEO1/OlaR viability, CellTiter-Glo luminescence, 96 h; for Z-AUC: stronger effect = lower value
# How it was run: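 PEO1, PEO4 and PEO1/OlaR ovarian cancer cells, 600 per well, exposed 96 h at 37C to a dilution series. Viability read by CellTiter-Glo luminescence, normalized to DMSO and empty wells; activity summarized as Z-AUC.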
# [7] = target: Calcium and integrin-binding protein 1 (Homo sapiens) (UniProt Q99828); assay: Primary qHTS for Identification of Calcium Integrin Binding Protein 1 (CIB1) Competitor (AID 1508620);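 also: GST tagged CIB1 binding a fluorescein labelled alphaIIb integrin peptide tracer; top concentration of the series differs between compounds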
# Calcium and integrin-binding protein 1 (Homo sapiens), sequence (Q99828 whole entry, looked up): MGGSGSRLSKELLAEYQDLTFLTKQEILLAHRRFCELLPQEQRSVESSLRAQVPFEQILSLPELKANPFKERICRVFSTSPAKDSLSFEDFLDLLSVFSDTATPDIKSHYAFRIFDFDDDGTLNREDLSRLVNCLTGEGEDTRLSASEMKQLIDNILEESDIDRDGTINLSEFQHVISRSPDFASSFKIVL
# How it was run: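 Fluorescence polarization competition: GST-tagged CIB1 (1 uM final) preincubated with compound 15 min at room temperature, then FITC-labelled alphaIIb peptide (100 nM final) added. After 15 min at room temperature, polarization read at Ex 480/Em 540.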
# [8] = measured here: PEO1 parental Z-AUC
compound,measurement,setting,value
C[C@@H]1N=C(N)NC(N(C)C)=N1,Potency,[1],inactive
same,Potency,[2],inactive
same,Potency,[3],inactive
same,Potency,[4],inactive
same,Potency,[5],inactive
same,Z-AUC,[6],1.33 (inactive)
same,Z-AUC,[6]; [8],1.06
same,Z-AUC,[6]; measured here: PEO4 Z-AUC,1.03
CCOC(=O)CN[C@@H](C(=O)N1CC[C@H]1C(=O)NCc1ccc(/C(N)=N/O)cc1)C1CCCCC1,Potency,[4],inactive
same,Potency,[5],inactive
CCCCCCCCCCCCCCCCSCC(COC)COP(=O)([O-])OCC[N+](C)(C)C (stereo unspecified),Potency,[1],inactive
C#C[C@]1(OC(C)=O)CC[C@H]2[C@@H]3CCC4=CC(=O)CC[C@@H]4[C@H]3CC[C@@]21C,Potency,[4],inactive
same,Potency,[5],inactive
Cc1nc2c(O)cccc2c(=O)[nH]1,Potency,[1],inactive
same,Potency,[2],inactive
same,Potency,[3],inactive
Cn1cc(C2=C(c3cn(CCCSC(=N)N)c4ccccc34)C(=O)NC2=O)c2ccccc21,Potency,[1],inactive
same,Potency,[2],1.46 µM (active)
same,Potency,[3],1.64 µM (active)
COc1cc([C@@H]2c3cc4c(cc3C(O[C@@H]3O[C@@H]5CO[C@@H](C)O[C@H]5[C@H](O)[C@H]3O)C3COC(=O)[C@@H]32)OCO4)cc(OC)c1OP(=O)(O)O (stereo partly specified),Potency,[1],18.4 µM (active)
CCN(CC)C(=O)c1cc(S(=O)(=O)Cc2ccccc2)c(N2CCC(c3ccccc3)CC2)cc1N(CC)CCN(C)C,Potency,[1],16.4 µM (active)
same,outcome,[7],inactive
C#Cc1cccc(Nc2ncnc3cc(OC)c(OC)cc23)c1,Potency,[1],9.2 µM (active)
same,Potency,[2],14.6 µM (active)
same,Potency,[4],inactive
COc1ccc(C(=O)Nc2sc3c(c2C(N)=O)CCCC3)cc1OC,Potency,[1],inactive
same,Potency,[2],inactive
same,Potency,[3],inactive
same,Potency,[4],inactive
Nc1ncnc2c1c(I)cn2C1OC(CO)C(O)C1O (stereo unspecified),Potency,[1],2.31 µM (active)
same,Potency,[2],1.84 µM (active)
same,Potency,[3],1.03 µM (active)
same,Potency,[4],inactive
N#C/C(=C(\N)Sc1ccc(N)cc1)c1ccccc1C(F)(F)F,Potency,[1],inactive
O=c1[nH]ccc2c(S(=O)(=O)N3CCCNCC3)cccc12,Potency,[1],inactive
same,Potency,[2],inactive
same,Potency,[3],inactive
same,Potency,[4],inactive
O=C1NC(=O)/C(=C/c2ccc3nccc(-c4ccncc4)c3c2)S1,Potency,[1],3.66 µM (active)
same,Potency,[2],920 nM (active) and 332 nM (active)
same,Potency,[4],inactive
same,Potency,[5],inactive
same,Potency,[6],1.95 µM (active)
same,Z-AUC,[6]; [8],-1.47
same,Z-AUC,[6]; measured here: PEO4 Z-AUC,-1.84
COc1cc(/C=C(\C#N)C(N)=O)cc(CSc2nc3ccccc3s2)c1O,Potency,[1],inactive
same,Potency,[2],inactive
same,Potency,[3],inactive
same,Potency,[4],inactive
CN1CCN(CCC=C2c3ccccc3Sc3ccc(S(=O)(=O)N(C)C)cc32)CC1,Potency,[1],23.1 µM (active)
NC(=O)c1sc(-c2ccsc2)cc1N,Potency,[1],inactive
same,Potency,[2],inactive
same,Potency,[3],inactive
same,Potency,[4],inactive
CNS(=O)(=O)c1ccc2c(c1)/C(=C/c1[nH]c3c(c1CCCN1CCN(C)CC1)CCCC3)C(=O)N2,Potency,[1],inactive
same,Potency,[2],inactive
same,Potency,[3],16.6 µM (active)
same,Potency,[4],inactive
same,Potency,[5],inactive
same,Z-AUC,[6],0.43 (inactive)
same,Z-AUC,[6]; [8],0.259
same,Z-AUC,[6]; measured here: PEO4 Z-AUC,-0.147
C[N+]1(C)CCN(CC(O)(c2ccccc2)C2CCCCC2)CC1 (stereo unspecified),Potency,[4],inactive
C=CC(=O)Nc1cccc(C)c1Nc1ncc2cc(-c3c(Cl)c(OC)cc(OC)c3Cl)ccc2n1,Potency,[1],9.2 µM (active)
same,Potency,[2],3.66 µM (active)
same,Potency,[3],4.11 µM (active)
same,Potency,[4],inactive
same,Potency,[5],inactive
same,Z-AUC,[6],-0.505 (inactive)
same,Z-AUC,[6]; [8],-0.983
same,Z-AUC,[6]; measured here: PEO4 Z-AUC,-1.33
NCCNCCN,Potency,[1],inactive
COc1c(Nc2ncc(Cl)c(N[C@H]3[C@H](C(N)=O)[C@@H]4C=C[C@@H]3C4)n2)ccc2c1CCC(N1CCOCC1)CC2 (stereo partly specified),Potency,[1],4.11 µM (active)
same,Potency,[2],1.05 µM (active)
same,Potency,[3],3.32 µM (active)
COc1cc(OC)cc(N(CCNC(C)C)c2ccc3ncc(-c4cnn(C)c4)nc3c2)c1,Potency,[1],18.4 µM (active)
same,Potency,[2],11.8 µM (active)
same,Potency,[3],10.5 µM (active)
same,Potency,[4],inactive
CN(C)Cc1cccc(N=C(c2ccccc2)c2c(O)[nH]c3cc(C(N)=O)ccc23)c1,Potency,[1],inactive
same,Potency,[2],16.4 µM (active)
same,Potency,[3],inactive
same,Potency,[4],inactive
same,Potency,[5],inactive
same,Z-AUC,[6],0.325 (inactive)
same,Z-AUC,[6]; [8],0.627
same,Z-AUC,[6]; measured here: PEO4 Z-AUC,-0.143
O=C(O)c1ccc2c3c1cccc3c(=O)n1c3ccccc3nc21,Potency,[1],inactive
same,Potency,[3],inactive
CN1CCC(c2c(O)cc(O)c3c(=O)cc(-c4ccccc4Cl)oc23)C1CO (stereo unspecified),Potency,[1],5.17 µM (active)
same,Potency,[2],0.417 µM (active)
same,Potency,[3],0.332 µM (active)
same,Potency,[4],inactive
same,Potency,[5],inactive
same,Z-AUC,[6],-0.419 (inactive)
same,Z-AUC,[6]; [8],-1.06
same,Z-AUC,[6]; measured here: PEO4 Z-AUC,-0.725
N[C@@H](C(=O)N[C@@H]1C(=O)N2C(C(=O)O)=C(CSc3cn[nH]n3)CS[C@H]12)c1ccc(O)cc1,Potency,[4],18 µM (active)
same,Potency,[5],inactive
CN(CC(=O)N1CCOCC1)Cc1c(Cl)cccc1NC(=O)c1ccccc1,Potency,[4],inactive
same,Potency,[5],inactive
CS(=O)(=O)CCNCc1nc(-c2ccc3ncnc(Nc4ccc(OCc5cccc(F)c5)c(Cl)c4)c3c2)cs1,outcome,[1],inactive [at 9.29 µM]
same,outcome,[4],inactive [at 9.52 µM]
CCCCCCCC[N+](C)(C)CCCCCCCC,Potency,[1],inactive
C=CC(=O)c1ccc2ccccc2c1,Potency,[1],inactive
same,Potency,[3],inactive
Cc1[nH]c(/C=C2\C(=O)Nc3ccccc32)c(C)c1CCC(=O)O,Potency,[1],inactive
same,Potency,[2],inactive
same,Potency,[3],inactive
Cc1cn(C2OC(CO)C(O)C2F)c(=O)[nH]c1=O (stereo unspecified),Potency,[1],inactive
same,Potency,[2],inactive
same,Potency,[3],inactive
O=C(NOCCO)c1ccc2cncn2c1Nc1ccc(I)cc1F,Potency,[1],inactive
same,Z-AUC,[6],1.17 (inactive)
same,Z-AUC,[6]; [8],0.484
same,Z-AUC,[6]; measured here: PEO4 Z-AUC,0.455
